Among all 94,000 compounds or so, about 410 (0.44%) were called active. The sample holds actives, similar compounds and a random draw of the others, so the mix is not that of the screen.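 How the source made its calls: active means inhibition above about 30% together with a positive call from visual inspection of the well image (limit read from the data); inconclusive means inhibition above a set limit but visual check negative; inactive means inhibition not above a set limit, visual check negative.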
Assay: inhibitors of IL-1B driven NFkB p65 nuclear import, primary screen, imaging, HUVEC, IL-1B stimulus, high-content imaging (AID 796);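 further: nuclear over cytoplasmic p65 intensity ratio measured by imaging; 0% = IL-1B stimulated DMSO wells and 100% = unstimulated DMSO wells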
Details: HUVEC IL-1B NFkB p65 nuclear translocation imaging; at 2 µM; hits give high values

inhibition, inactive:
Cc1nc(N2CCOCC2)nc2c1CCCC2 1.7%, Fc1ccc(CNc2nc3ccccc3n3nnnc23)cc1 -20.9%, N#Cc1ccc(-c2ccc(F)cc2)nc1Sc1ccccc1 0%, COC(=O)Nc1c(C)n(C)n(-c2ccccc2)c1=O -18.8%, O=C(NCCc1ccccc1)c1ccc(NC2=NC3CS(=O)(=O)CC3S2)cc1 (configuration not stated) 0.8%, COc1ccc(CNCCCO)cc1OC 2.4%, O=C(NC1CCN(C(=S)NCc2ccco2)CC1)c1ccc(F)cc1 -2.5%, c1ccc(C(c2ccccc2)N2CCN(Cc3nnnn3C3CCCCC3)CC2)cc1 10.8%, CN(C)/C=C(\C#N)C(=O)c1cccnc1Oc1ccc(F)cc1F 5.5%, COc1cc(OC)cc(C(=O)NC2CCN(C(=O)N3c4ccccc4Sc4ccccc43)CC2)c1 -1.1%, COc1cc(C(=S)N2CCOCC2)cc(OC)c1OC(=O)c1cc([N+](=O)[O-])cc([N+](=O)[O-])c1 2.4%, Cc1ccccc1N1CCN(CCCOc2ccc3c(C)cc(=O)oc3c2)CC1 -2.5%, CCCCC(=O)N/N=C(\C)CC(=O)Nc1cc(Cl)ccc1OC -3.2%, Cc1cc(C)c([N+](=O)[O-])cc1-c1ccc(/C=N/NC(=O)c2nonc2N)o1 -17.6%, Cc1ccc(S(=O)(=O)c2c(COC(=O)c3cccc(Cl)c3)c(-c3ccccc3)nn2C)cc1 -7.8%, CC(C)(C)NS(=O)(=O)CC12CCC(CC1=O)C2(C)C (configuration not stated) 12.7%, CCc1ccccc1NC(=O)CSc1nnc([C@@H](NC(=O)OC(C)(C)C)C(C)CC)o1 (some centres not stated) -19.4%, NS(=O)(=O)c1ccc(Nc2nc(-c3ccccc3)cs2)cc1 18.6%, CC(=O)c1nn(-c2cccc(Br)c2)cc1C(=O)c1cccc2ccccc12 -11.3%, Cc1cccc(NC(=O)c2ccccc2NC(=O)C(C)(C)C)n1 -6.8%, CCC(C)NC(=O)C1CCCN(C(=O)NC2CCCCC2)C1 (configuration not stated) -6.5%, CC1=NN(Cc2ccccc2)C(=O)/C1=C/c1ccc(N(C)C)cc1 -0.4%, O=S(=O)(/N=C(/Nc1ccccn1)c1ccccc1)c1ccc(Cl)cc1 -20.6%, Cc1ccccc1NC(=O)Cc1nnc(SCC(=O)N2CCN(c3ccccc3)CC2)n1C -36.6%, O=C(NCCCCCCCCCNC(=O)C(F)(F)F)C(F)(F)F 8.3%, COc1cccc(NC(=O)Cc2ccc(C)cc2)c1 3.1%, COc1ccc(/C=C(/NC(=O)c2ccc(C)cc2)c2nc3ccccc3[nH]2)cc1OC -9.9%, Cc1noc(C)c1CSCC(=O)Nc1nc2ccc(Oc3ccccc3)cc2s1 -3.4%, Cn1c(C(=O)OC(C(=O)NC2CCCCC2)c2ccccn2)cc2sccc21 (configuration not stated) -1.9%, N/C(=N\OC(=O)c1cc(-c2ccccc2)nc2ccccc12)c1ccncc1 8%, CN(C)/C=C(\C#N)C(=O)c1cccnc1Oc1cccc(F)c1 -5.1%, CCN1CCN(C(=O)C2(NC(=O)Nc3cccc(F)c3)CCCCC2)CC1 9.4%, CCOC(=O)c1cc(NC(=O)c2ccc(Cl)cc2)c(=O)oc1-c1ccccc1 -5.2%, COc1ccc(F)cc1S(=O)(=O)Nc1ccc2c(c1)OCO2 -3.1%, OC(c1ccccc1)c1nccn1Cc1ccccc1 (configuration not stated) -26.3%, Cc1n[nH]c(=O)n1-c1ccc(Oc2ccccc2)cc1 3.9%, O=C(CSc1nc(C2CC2)nc2ccccc12)Nc1ccc2c(c1)OCCO2 4.6%, Cc1ccc(S(=O)(=O)N(CC(=O)N/N=C/c2ccc(F)cc2)c2cccc3cccnc23)cc1 9.5%, COc1ccccc1NC(=S)NC(=O)C(C)C 13.7%, Cc1nc(C)c(C(=O)N(c2ccc(C)c(C)c2)C(C(=O)NCc2ccco2)c2ccccc2)s1 (configuration not stated) -3.5%, COC(CNC(=O)Cn1ncc2ccsc2c1=O)OC -11.2%, Cc1c(C(=O)CN2CCOCC2)[nH]c2ccccc12 -7.9%, CCCNC(=S)NC1CC2CCCC(C1)N2CC(C)C (configuration not stated) -10.2%, Cc1cc(NC(=O)c2cccc(N3C(=O)CCC3=O)c2)no1 -4.7%, COc1cc(/C=N/Nc2nn3cnnc3c3ccccc23)cc(OC)c1OC -1.1%, CCN(CC)CCNc1ccc(Cl)cc1[N+](=O)[O-] -11.6%, COC(=O)c1c(CCl)noc1C(=O)NC(C)C -0.8%, CCOC(=O)c1c(NC(=O)CSc2nnc(C)c(=O)[nH]2)sc2c1CCC2 7.7%, CC(C)C(NS(=O)(=O)c1cccs1)C(=O)Nc1nc(C(C)(C)C)cs1 (configuration not stated) 1.6%, O=S(=O)(c1cccc2nonc12)N1CCN(c2cccc(Cl)c2)CC1 -0.1%, CCOCc1nnc(NC(=O)CSc2ccc(C)cc2)s1 3.5%, CC(C)c1ccc(N2CCN(C(=O)c3ccccc3NC(=O)/C=C(\C(=O)O)c3ccccc3)CC2)cc1 -24.1%, COc1ccc(Cc2nnc(SCC(=O)c3cccc([N+](=O)[O-])c3)n2C)cc1 -8.8%, c1ccc(-n2nc3ccccc3n2)cc1 18%, O=C(COc1ccc(/C=N/NS(=O)(=O)c2ccccc2)cc1)NCCc1ccccc1 3.5%, CC(N)C12CC3CC(CC(O)(C3)C1)C2 (configuration not stated) -22.4%, CCCCNc1ccc(C(=O)Nc2cccc(C)n2)cc1[N+](=O)[O-] -3.1%, CC1(C)CC(=O)C=C(NCCN2CCNCC2)C1 -15.8%, CCN(CC)C(=O)CSc1nc2ccccc2o1 -3.4%, Cc1cc2c(c(=O)n1C)C(C(C)C)C(C#N)=C(N)O2 (configuration not stated) 3.4%, CCn1c2ccccc2c2cc(NC(=O)C/C(C)=N/NC(=O)c3ccccc3N)ccc21 -8.3%, CN(C(=O)CSc1nc(C2CC2)nc2ccccc12)c1nc(-c2ccccc2)cs1 6.8%, C=CCN1C(=O)C(Cc2cccc(Cl)c2)S/C1=N/N=C/c1ccco1 (configuration not stated) 6.5%, Cc1cc(=O)oc2cc(OC(C)C(=O)Nc3ccc(N4CCOCC4)cc3)ccc12 (configuration not stated) 22.6%, COc1ccc(C2CC(c3cccs3)=Nc3ccccc3S2)cc1OC (configuration not stated) -4%, COc1ccc(C(F)(F)F)cc1N/C=C\c1nnnn1-c1ccc(C)cc1 7.9%, O=C(CSCc1c(F)cccc1Cl)NCC1CCCO1 (configuration not stated) -1.4%, O=C1c2ccccc2C(=O)N1CCC(c1ccccc1)c1ccco1 (configuration not stated) -2.1%, C=CCOc1ccc(Cl)cc1CNCCCN1CCOCC1 5.6%, Nc1ccc(-c2sc(N)nc2-c2ccccc2)cc1 1.6%, COC(=O)c1ccc(C(=O)OC)c(NC(=S)N2CCCCC2)c1 8.4%, Cc1[nH]c(=O)c(C(=O)/C=C/c2ccccc2)c2c1CCCC2 -9.9%, COc1ccccc1OCc1nc2ccccc2s1 9.7%, CN1CC(c2ccccc2)C2(COc3ccccc3C2=O)C12C(=O)Nc1ccccc12 (configuration not stated) -0.2%, CCOc1ccc(S(=O)(=O)Nc2nc3cc(OC)ccc3s2)cc1 -6%, COc1ccc(C(=O)NC(=S)Nc2ccccc2N2CCN(S(C)(=O)=O)CC2)cc1OC -15.4%, CCCOc1ccccc1C1CC(=O)Nc2cc3c(cc21)OCO3 (configuration not stated) -2.7%, COc1ccc(OCC(=O)N2CCN(C(=O)COc3ccccc3)CC2)cc1 -0.4%, COc1nc(-c2ccc(Cl)cc2)ccc1-c1noc(-c2cccs2)n1 -5.8%, Cc1cccc(C(=O)Nc2ccccc2N2CCN(c3ccc(F)cc3)CC2)c1 4.6%, CCOc1ccccc1NC(=O)C1CCN(S(=O)(=O)c2c(C)nn(C)c2C)CC1 13.5%, COc1cccc(/C=N/NC(=O)c2cccc([N+](=O)[O-])c2)c1OS(=O)(=O)c1ccc(C)cc1 1.2%, O=C(COc1ccc2ccccc2c1)N1CCN(C(=O)c2cccs2)CC1 12.1%, CCOC(=O)c1c(N=CN(C)C)c(C#N)c2n1CCCC2 10.8%, Cc1nnc(SCC(=O)N/N=C/c2cn(-c3ccccc3)nc2-c2ccc(F)cc2)n1-c1ccccc1 16.3%, COc1ccc(C(=O)Oc2cc(/C=N/NS(=O)(=O)c3ccc(C)cc3)ccc2OC)cc1 -13.4%, CCC(C)NC(=O)c1ccccc1NC(=O)c1ccccc1N(C)S(C)(=O)=O (configuration not stated) -10.8%

inhibition, active:
COc1ccc(S(=O)(=O)Nc2ccc(F)cc2)c(C)c1C 74%, COc1ccc(S(=O)(=O)Nc2ccc3c(c2)OCO3)cc1Cl 96.2%, COc1ccccc1NC(=O)/C=C/C(N)=O 43.6%, O=C(/C=C/Sc1ncn[nH]1)c1ccc(Cl)cc1 47.7%, COc1ccc(/C=N/Nc2nc3ccccc3o2)cc1OC 45.9%, Cn1c(CC(=O)Nc2ccccc2)nnc1SCC(=O)c1ccccc1 92%, C=CCn1c(COc2cccc3cccnc23)nnc1SCC(=O)OC 30.7%, CC1(C)CC(=O)C=C(NCCCN2CCCC2=O)C1 99.7%, Cc1ccc(C)n1-c1ccncc1 34.7%, COc1ccc(NC(=O)/C(Cl)=C(/Cl)S(=O)Cc2ccc(C)cc2)cn1 (configuration not stated) 81.8%

Reference: PubChem BioAssay AID796 (Columbia University Molecular Screening Center, 2007)
